# Measurements taken from PubChem BioAssay AID1376 (SRMLSC, 2008).
# Out of some 220,000 compounds screened, about 530 (0.24%) were called active. The full list was thinned out, with actives kept by preference. Measured potencies and affinities stand elsewhere. A number with no mark means an inactive call. Cut-off read from the data, not from the text of the source: active = inhibition above about 13%; inconclusive = no clear call, values can overlap the other calls; inactive = below that.
# Molecular target: Bifunctional protein GlmU (Mycobacterium tuberculosis (strain ATCC 25618 / H37Rv)) (UniProt P9WMN3)
# Sequence (P9WMN3 whole entry, looked up): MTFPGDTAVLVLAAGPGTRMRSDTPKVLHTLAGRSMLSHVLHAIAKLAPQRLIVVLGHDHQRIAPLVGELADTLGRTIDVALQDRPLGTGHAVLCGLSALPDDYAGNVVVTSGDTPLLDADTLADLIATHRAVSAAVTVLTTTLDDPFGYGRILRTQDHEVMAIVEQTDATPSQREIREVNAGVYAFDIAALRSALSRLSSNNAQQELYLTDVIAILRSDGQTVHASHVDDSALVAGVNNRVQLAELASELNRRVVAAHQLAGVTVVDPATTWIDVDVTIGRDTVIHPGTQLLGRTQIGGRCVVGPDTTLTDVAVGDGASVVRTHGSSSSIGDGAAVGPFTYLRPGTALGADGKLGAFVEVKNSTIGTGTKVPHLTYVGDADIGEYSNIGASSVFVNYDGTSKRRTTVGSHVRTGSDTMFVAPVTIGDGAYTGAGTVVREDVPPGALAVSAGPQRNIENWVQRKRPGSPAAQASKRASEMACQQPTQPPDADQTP
# Assay: inhibition of mycobacterial GlmU enzyme – biochemical, glucosamine-1-phosphate acetyltransferase (AID 1376);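 note: 0% = complete reaction with vehicle and 100% = reaction without substrate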
# Settings: M. tuberculosis GlmU acetyltransferase enzyme assay; stronger effect = higher value;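 tested at 30 µM in the primary screen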
row,SMILES,inhibition
1,CCN(CC)S(=O)(=O)c1ccc(N2CCOCC2)c(NC(=O)CC(C)(C)C)c1,11.6%
2,CCn1c(C)nc2cc(C(=O)N/N=C/c3ccc(O)c(O)c3O)ccc21,12.9% (active)
3,Cc1ccc(C2=CC(C)(c3ccc(C)cc3)Nc3nc(C(F)(F)F)nn32)cc1 (stereo not drawn),-1.89%
4,O=c1c2c([nH]c3ccccc13)CCCCCC2,13.9% (active)
5,Cc1cc(C(C)(C)C)oc1C(=O)N(CC(=O)NC1CCCC1)Cc1ccccc1,-0.33%
6,CCN(CC)CCN(Cc1cc2ccc(C)cc2[nH]c1=O)C(=O)NC1CCCCC1,14.2% (active)
7,Cc1ccccc1-c1nnc(SCC#N)o1,5.25%
8,O=c1oc2cc(O)c(Cl)cc2c2ccccc12,2.71%
9,CCN(CC)S(=O)(=O)c1cc(NC(=O)COC(=O)CCC(=O)c2cccs2)ccc1C,1.97%
10,Nc1ccc2nc3c(=O)n(C4CCCCC4)c(=O)[nH]c3nc2c1,-0.52%
11,Cn1c(=NC(=O)CN2C(=O)C3CC=CCC3C2=O)sc2ccccc21 (stereo not drawn),-0.18%
12,Cc1cc(C=C2C(=O)c3ccccc3C2=O)c(C)n1-c1cccc(C(=O)O)c1,7.28%
13,O=C(O)CCCCCCCC(=O)O,-3.59%
14,COc1ccc(OC)c(NC(=O)CCN2CCCCCC2)c1,-10.2%
15,Cc1ccc(OCc2ccc(C(=O)Nc3nc4ccccc4n3C)o2)c([N+](=O)[O-])c1,2.65%
16,Cn1cccc1/C=C1\SC(=S)N(NC(=O)c2ccccc2O)C1=O,0.05%
17,COc1nc(N(CC(N)=O)S(=O)(=O)c2ccccc2)nc(C)c1Cl,4.56%
18,Cc1cc(C(=O)CSc2n[nH]c(N)n2)c(C)n1-c1ccc(F)cc1,13% (active)
19,O=C(Nc1cccc(NC(=O)c2nccc3ccccc23)c1)c1ccco1,-1.26%
20,Cc1ccc(NC(=O)CN2C(=O)S/C(=C/c3ccc(O)c([N+](=O)[O-])c3)C2=O)cc1C,14.8% (active)
21,COc1cccc(N=Nc2c(=O)[nH]n3c(=O)cc(C)[nH]c23)c1,13% (active)

row,SMILES,inhibition
1,CN(C)CCCOC(=O)c1cc2ccccc2o1,-2.64%
2,Cn1cnc([N+](=O)[O-])c1S(=O)(=O)c1cccc(Cl)c1,14.8% (active)
3,COc1cc(C(=O)O)ccc1Cl,1.44%
4,O=C(NNC(=S)NC(=O)c1cccnc1)c1ccc(Cl)cc1,-3.46%
5,CN(C)c1cc(Nc2cccc(O)c2)c([N+](=O)[O-])c2nonc12,-3.39%
6,O=C(O)CNC(=O)C(Cc1ccccc1)NC(=O)OCc1ccccc1 (stereo not drawn),2.74%
7,CCn1c(SCC(=O)OCC(=O)N2c3ccccc3NC(=O)C2(C)C)nnc1-c1ccco1,3.17%
8,CCc1cccc(C)c1NC(=S)N(CCN(C)C)C(C)c1ccco1 (stereo not drawn),-1.5%
9,O=CC(Br)P(=O)(N1CCOCC1)N1CCOCC1 (stereo not drawn),13.9% (active)
10,COc1ccc2ccccc2c1C1CC(=O)N2CN(C3CCCCC3)CSC2=C1C#N (stereo not drawn),7.17%
11,COC(=O)c1ccc2c(=O)sc(N3CCC(C(N)=O)CC3)nc2c1,-0.93%
12,O=C1CC(c2ccccc2)Cc2nc3nc(C(F)(F)F)nn3cc21 (stereo not drawn),2.78%
13,Cc1cc(/C=c2/sc3nc4ccccc4n3c2=O)c(C)n1-c1ccccn1,6.87%
14,N=C1S/C(=C\c2ccco2)C(=O)N1c1ccc2c(c1)OCO2,5.07%
15,COc1ccc(OCC(O)Cn2c(Br)nc3c2c(=O)[nH]c(=O)n3C)cc1 (stereo not drawn),-0.99%
16,COc1ccc(C(=O)NC(=S)NC(C)C)cc1Br,4.89%
17,COc1ccc(/C=C2\SC(=S)N(C(Cc3ccccc3)C(=O)O)C2=O)cc1 (stereo not drawn),1.51%
18,CCOC(=O)C1=C(N)OC2=C(C(=O)CCC2)C12C(=O)N1c3c(ccc(C)c32)C(C)=CC1(C)C (stereo not drawn),14.7% (active)
19,Oc1ccc(NCc2ccccc2OCc2ccccc2)cc1,1.63%
20,O=C1CN=C(c2ccc(F)cc2)c2oc3ccccc3c2N1,0.53%
21,C=CCN1C(=O)/C(=C/c2cccs2)C(=O)NC1=S,4.18%

row,SMILES,inhibition
1,COc1ccc(N(CC(=O)NN=C2CCCCCCC2)S(=O)(=O)c2ccccc2)cc1Cl,0.05%
2,Cc1cccc(NC(=O)c2ccc(COc3ccc4ccccc4c3)o2)n1,-0.95%
3,CCOC(=O)c1cc2sccc2n1CC(=O)C(C)(C)C,-4.29%
4,COC(=O)c1c(C)oc2cc(Br)c(OCC(=O)C(C)(C)C)cc12,-1.38%
5,COc1ccc2cc3cc(C(=O)NCCN4CCc5ccccc5C4)sc3nc2c1,4.04%
6,Cn1c(SCC(=O)c2ccc3c(c2)NC(=O)CO3)nc2ccccc21,-5.28%
7,CN(C)c1nc(-c2ccccc2)nc(-c2ccc(Cl)cc2)c1C#N,-2.64%
8,COc1ccccc1CNC(=O)CS(=O)Cc1nc(-c2ccccc2C)oc1C (stereo not drawn),-3.21%
9,CCC1=NN(C(=O)c2ccc(Br)cc2)C(O)(c2ccccc2)C1 (stereo not drawn),1.41%
10,CC(=O)c1ccc(S(=O)(=O)N2CCN(C(=O)/C=C/c3ccc4ccccc4n3)CC2)cc1,14.1% (active)
11,COc1cccc2c(=O)n(CC(=O)N3CCc4ccccc43)ccc12,1.33%
12,CCOc1cccc(CNCc2ccc(C(=O)O)cc2)c1,-1.27%
13,COc1ccc(/C=N/NC(=O)c2ccc(CN3C(=O)c4cccc5cccc3c45)cc2)cc1O,-5.54%
14,CCN(CC)CCC/C(=N\O)C(O)(c1ccccc1)c1ccccc1,-1.2%
15,O=C(c1ccc(O)cc1)c1ccc(C(=O)c2ccc(O)cc2)cc1,-1.69%
16,COc1ccc(C(CNC(=O)c2ccc(S(=O)(=O)N(C)C)cc2)N2CCCCC2)cc1 (stereo not drawn),0.14%
17,CCOc1cccc(C(=O)N(Cc2ccc(F)cc2)C2CCS(=O)(=O)C2)c1 (stereo not drawn),3.65%
18,CCOC(=O)C1=C(N)N(c2ccccc2)C(=O)C1,1.91%
19,CN(C)c1ccc(/C=C2\C(=N)N3C(=NC2=O)Sc2cc(S(C)(=O)=O)ccc23)cc1,-6.57%
20,O=C1C(Cl)=C(Nc2ccccc2)C(=O)c2ccccc21,-4.13%
21,COc1cc(/C=C2/C(=N)N3C(c4ccccc4)=CSC3=NC2=O)ccc1OCC(=O)O,14.6% (active)
